# From PubChem BioAssay (EPA / NIEHS)
# Where “and” joins values, the source holds several entries; their conditions need not be identical. Equal values may be shown once. Records with an inconclusive call do not appear. Where a structure was tested more than once in an assay, its records may differ in their call. Calls of active or inactive are those of the source. The calls were made as follows, unless noted: active = hit-call score of the fitted dose curve at least 0.9, where 1 is the maximum; inconclusive = response in the unintended direction; inactive = score below 0.9.
# Experiments:
# [1] = target: Cellular tumor antigen p53 (Homo sapiens) (UniProt P04637); assay: TOX21_p53_BLA_p2_ratio: Tox21 HCT-116 p53 Agonism Beta-lactamase Assay, Ratio, Phase 2 (AID 2283592)
# Chain of Cellular tumor antigen p53 (Homo sapiens) (P04637 whole entry, looked up): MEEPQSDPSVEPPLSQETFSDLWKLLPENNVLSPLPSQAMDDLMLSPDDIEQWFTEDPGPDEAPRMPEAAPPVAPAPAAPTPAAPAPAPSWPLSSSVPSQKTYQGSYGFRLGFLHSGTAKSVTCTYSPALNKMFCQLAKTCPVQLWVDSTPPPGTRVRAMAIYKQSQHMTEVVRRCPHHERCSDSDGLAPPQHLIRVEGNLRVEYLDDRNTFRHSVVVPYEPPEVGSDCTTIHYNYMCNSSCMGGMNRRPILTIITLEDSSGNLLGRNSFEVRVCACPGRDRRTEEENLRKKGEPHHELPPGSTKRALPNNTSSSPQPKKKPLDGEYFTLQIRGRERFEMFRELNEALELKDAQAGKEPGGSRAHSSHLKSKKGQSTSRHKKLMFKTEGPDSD
# Method in brief: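 Cleaved-to-uncleaved substrate ratio (460 vs 530 nm) measured in HCT116 cells with an inducible beta-lactamase reporter linked to p53 activity. Compounds incubated 16 h at 37C before 2 h room-temperature CCF4-AM loading.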
# [2] = TOX21_p53_BLA_p3_viability: Viability Assessment in the Tox21 HCT-116 p53 Agonism Beta-lactamase Assay, Phase 3 (AID 2283593);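 also: cells exposed to compound for 16 h before reading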
# Method in brief: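 Cellular ATP was quantified by CellTiter-Glo luminescence, read after 30 min at room temperature. Beforehand, HCT116 cells (4000/well) received compound 5 h post-seeding, 217-fold diluted from DMSO, then incubated 16 h at 37C.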
# [3] = TOX21_p53_BLA_p4_viability: Viability Assessment in the Tox21 HCT-116 p53 Agonism Beta-lactamase Assay, Phase 4 (AID 2283597);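 also: hits lower the luminescence signal meaning cytotoxicity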
# Method in brief: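 Viability is taken as cellular ATP: after 16 h compound exposure of HCT116 cells and a 2 h room-temperature CCF4-AM substrate step, CellTiter-Glo reagent is added and luminescence is measured 30 min later.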
# [4] = target: Cellular tumor antigen p53 (Homo sapiens) (UniProt P04637); assay: TOX21_p53_BLA_p5_ratio: Tox21 HCT-116 p53 Agonism Beta-lactamase Assay, Ratio, Phase 5 (AID 2283599)
# Method in brief: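 Beta-lactamase reporter ratio (blue 460 nm over green 530 nm, 405 nm excitation) after 2 h CCF4-AM loading, in HCT-116 cells exposed 16 h at 37 C to compounds pinned at 217-fold dilution. Increases relative to DMSO baseline scored.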
# [5] = target: Cellular tumor antigen p53 (Homo sapiens) (UniProt P04637); assay: TOX21_p53_BLA_p3_ratio: Tox21 HCT-116 p53 Agonism Beta-lactamase Assay, Ratio, Phase 3 (AID 2283596)
# Method in brief: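 Cells were seeded at 4000/well, rested 5 h at 37C, then dosed with DMSO compound solutions (217-fold dilution) for 16 h. CCF4-AM substrate was loaded for 2 h at room temperature, and the 460/530 nm emission ratio was fitted for gain of signal versus DMSO.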
# [6] = tested on: Thyroperoxidase (TPO), gene 54314; assay: CCTE_Simmons_AUR_rTPO: CCTE's Amplex UltraRed Assay for Thyroperoxidase (TPO) Inhibition, Simmons Lab (AID 2283662);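 also: potency for loss of signal meaning inhibition of peroxidase activity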
# Method in brief: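 Endpoint is decreased Amplex UltraRed fluorescence after a 30-min, 37C reaction of rat thyroid microsomes with 300 uM H2O2. Eight test concentrations (5 nM–87.5 uM final) in 0.5% DMSO, three biological replicates each.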
# [7] = CCTE_Simmons_CellTiterGLO_HEK293T: Viability Assessment in CCTE's Assays for Thyroperoxidase (TPO) Inhibition, Simmons Lab (AID 2283665);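 as to AC50: cells exposed to compound for 24 h before readout; actives reduce ATP signal below DMSO vehicle meaning cytotoxicity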
# Method in brief: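 Cells were seeded overnight, then exposed to an eight-point series up to 87.5 uM final for 24 hours. CellTiter-Glo reagent was added and luminescence read after 20 min, giving ATP-based viability versus DMSO.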
# [8] = CEETOX_H295R_MTT_cell_viability: Viability Assessment in the CeeTox HT-H295R MTT Assay (AID 2283718; active = hit-call score of the fitted dose curve at least 0.9, where 1 is the maximum; inactive = score below 0.9;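 as to AC50: curve fitted both ways so AC50 may mark viability loss or gain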)
# Method in brief: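 MTT reduction (0.5 mg/ml, 4 h at 37 C; absorbance at 570 and 650 nm) gave viability as background-corrected percent change versus controls. H295R cells had 48 h forskolin (10 uM) prestimulation, then 48 h chemical exposure at 0.1% DMSO.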
# [9] = target: Luciferin 4-monooxygenase (Photinus pyralis) (UniProt P08659); assay: CCTE_Simmons_QuantiLum_inhib_2: CCTE's Firefly Luciferase Inhibition Assay, Simmons Lab (AID 2283767);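 as to AC50: potency for inhibitors that lower luciferase luminescence relative to DMSO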
# Chain of Luciferin 4-monooxygenase (Photinus pyralis) (P08659 whole entry, looked up): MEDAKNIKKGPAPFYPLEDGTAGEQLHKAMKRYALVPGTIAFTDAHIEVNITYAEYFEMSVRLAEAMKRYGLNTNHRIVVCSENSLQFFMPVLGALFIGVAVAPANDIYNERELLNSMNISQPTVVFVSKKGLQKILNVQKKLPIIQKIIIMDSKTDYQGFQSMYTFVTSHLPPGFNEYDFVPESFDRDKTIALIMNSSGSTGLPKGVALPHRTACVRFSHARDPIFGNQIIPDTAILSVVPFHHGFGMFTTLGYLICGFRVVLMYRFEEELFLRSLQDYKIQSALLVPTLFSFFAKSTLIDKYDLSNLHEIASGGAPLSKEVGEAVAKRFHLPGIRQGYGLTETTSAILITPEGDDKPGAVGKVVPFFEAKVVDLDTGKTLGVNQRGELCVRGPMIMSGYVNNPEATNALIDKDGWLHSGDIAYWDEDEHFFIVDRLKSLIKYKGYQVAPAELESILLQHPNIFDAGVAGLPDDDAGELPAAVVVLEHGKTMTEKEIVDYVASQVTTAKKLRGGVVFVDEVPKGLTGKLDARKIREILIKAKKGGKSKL
# Method in brief: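 First, 5 ng purified luciferase in phosphate buffer with BSA is dispensed per well. Next, test chemicals (5 nM to 87.5 uM final, 0.5% DMSO) are added and incubated 30 min at 37C in darkness. Finally, luciferin reagent is injected and luminescence read kinetically.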
# [10] = tested on: zebrafish Androgen Receptor (AR), gene 100005148; assay: ATG_zfAR_XSP1: Attagene TRANS-FACTORIAL Multi-Species (XSP1) HepG2 Assay for zebrafish Androgen Receptor (AR) (AID 2283771)
# Method in brief: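 Gain-of-signal versus DMSO was measured as reporter transcripts quantified by RT-PCR, fluorescent labelling and capillary electrophoresis after 24 h chemical exposure. The cells were HepG2 expressing a chimeric zebrafish AR-GAL4, co-stimulated with 3 nM 6-alpha-fluorotestosterone.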
smiles,measurement,setting,value
CCCCCCOC(=O)c1ccccc1,outcome,[1],inactive
same,outcome,[2],inactive
same,outcome,[3],inactive
same,outcome,[4],inactive
CC(Cc1ccc(O)c(O)c1)C(C)Cc1ccc(O)c(O)c1 (stereo unspecified),AC50,[2],86.7 µM (active)
same,AC50,[5],75.1 µM (active)
same,AC50,[3],46.1 µM (active)
same,AC50,[4],81.3 µM (active)
same,AC50,[6],0.55 µM (active)
same,AC50,[7],87 µM (active)
same,AC50,[8],37.4 µM (active)
same,AC50,[9],16.1 µM (active)
C(=C(c1ccccc1)c1ccccc1)c1ccccc1,outcome,[1],inactive
same,outcome,[2],inactive
same,outcome,[3],inactive
same,outcome,[4],inactive
same,outcome,[10],inactive
FC(F)(F)C(F)(F)C(F)(F)C(F)(F)CCI,outcome,[5],inactive
same,outcome,[4],inactive
CC/C=C\CCOC(C)=O,outcome,[2],inactive
same,outcome,[5],inactive
same,outcome,[4],inactive
Nc1ccc([N+](=O)[O-])cc1O,outcome,[1],inactive
same,outcome,[2],inactive
same,outcome,[5],inactive
same,outcome,[3],inactive
same,outcome,[4],inactive
CN(C)Cc1ccccc1O,outcome,[1],inactive
same,outcome,[3],inactive
same,outcome,[4],inactive
CCCCCCOC(=O)c1ccccc1O,outcome,[1],inactive
same,outcome,[2],inactive
same,outcome,[5],inactive
same,outcome,[3],inactive
same,outcome,[4],inactive
C#C[C@]1(O)CC[C@H]2[C@@H]3CCc4cc(OC)ccc4[C@H]3CC[C@@]21C,outcome,[1],inactive
same,outcome,[2],inactive
same,outcome,[5],inactive
same,outcome,[3],inactive
same,outcome,[4],inactive
same,AC50,[8],44 µM (active)
Oc1ccc(Nc2ccccc2)cc1,outcome,[1],inactive
same,outcome,[2],inactive
same,outcome,[5],inactive
same,outcome,[4],inactive
CNC(=S)NC,outcome,[1],inactive
same,outcome,[2],inactive
same,AC50,[3],46.1 µM (active)
same,outcome,[4],inactive
C1COCCN1,outcome,[1],inactive
same,outcome,[2],inactive
same,outcome,[5],inactive
same,outcome,[3],inactive
same,outcome,[4],inactive
CCN(CC)c1ccc2c(C)cc(=O)oc2c1,AC50,[1],36.8 µM (active) and 44.9 µM (active)
same,outcome,[2],inactive
same,AC50,[5],40.9 µM (active) and 38.6 µM (active)
same,outcome,[3],inactive
same,AC50,[4],38.6 µM (active) and 31.6 µM (active)
CCCCOc1ccc(N)cc1,outcome,[1],inactive
same,outcome,[5],inactive
same,outcome,[3],inactive
same,outcome,[4],inactive
same,AC50,[6],0.869 µM (active)
same,outcome,[7],inactive
same,outcome,[9],inactive
Nc1cc(Cl)c(N)c(Cl)c1,outcome,[1],inactive
same,outcome,[2],inactive
same,outcome,[3],inactive
CCCCCCS,outcome,[8],inactive
c1ccc(B(c2ccccc2)c2ccccc2)cc1,outcome,[2],inactive
same,outcome,[3],inactive
same,outcome,[4],inactive
same,AC50,[6],29.2 µM (active)
same,AC50,[7],90.1 µM (active)
same,AC50,[8],50 µM (active)
same,AC50,[9],53.8 µM (active)
CCc1ccc(C(c2ccc(CC)cc2)C(Cl)Cl)cc1,outcome,[1],inactive
same,outcome,[2],inactive
same,outcome,[5],inactive
same,outcome,[3],inactive
same,outcome,[4],inactive
OC[C@@H](O)[C@@H](O)[C@H](O)[C@@H](O)CO,outcome,[1],inactive
same,outcome,[2],inactive
same,outcome,[5],inactive
same,outcome,[4],inactive
CCCCCCCCCCCCCCCC[N+](C)(C)Cc1ccccc1,AC50,[1],64.7 µM (active)
same,outcome,[1],inactive
same,AC50,[2],33.5 µM (active) and 9 µM (active)
same,outcome,[5],inactive
same,AC50,[3],25.9 µM (active) and 27.1 µM (active)
same,AC50,[4],75.8 µM (active) and 38.4 µM (active)
O=C(OCCOCCOCCOC(=O)c1ccccc1)c1ccccc1,outcome,[1],inactive
same,AC50,[4],82.1 µM (active)
Nc1ccc(S(=O)(=O)Nc2nccs2)cc1,outcome,[1],inactive
same,outcome,[2],inactive
same,outcome,[5],inactive
same,outcome,[4],inactive
CCN(Cc1cccc(S(=O)(=O)O)c1)c1ccc(C(=C2C=CC(=[N+](CC)Cc3cccc(S(=O)(=O)O)c3)C=C2)c2ccc(O)cc2S(=O)(=O)[O-])cc1,AC50,[6],19.1 µM (active)
same,AC50,[7],7.74 µM (active)
same,AC50,[9],3.86 µM (active)
CCCCCCCOC(=O)c1ccccc1C(=O)OCCCCCCC,outcome,[8],inactive
CCC(=O)OCCc1ccccc1,outcome,[1],inactive
same,outcome,[5],inactive
same,outcome,[4],inactive
O=S(=O)(O)c1ccc2ccccc2c1,outcome,[1],inactive
same,outcome,[2],inactive
same,outcome,[3],inactive
same,outcome,[4],inactive
Cc1cc(C)cc(O)c1,outcome,[1],inactive
same,outcome,[5],inactive
same,outcome,[4],inactive
Cc1ccc(S(=O)(=O)NCl)cc1,outcome,[1],inactive
same,outcome,[2],inactive
same,outcome,[5],inactive
same,outcome,[3],inactive
same,outcome,[4],inactive
Nc1ccc(Oc2cccc(Oc3ccc(N)cc3)c2)cc1,outcome,[8],inactive
Cc1cccc(N(C)C)c1,outcome,[8],inactive
CCCCCC=O,outcome,[1],inactive
same,outcome,[5],inactive
same,outcome,[3],inactive
same,outcome,[4],inactive
O=C(C=Cc1ccccc1)OCC=Cc1ccccc1,outcome,[1],inactive
same,outcome,[2],inactive
same,outcome,[5],inactive
CCCCNc1ccccc1,outcome,[1],inactive
same,outcome,[2],inactive
same,outcome,[5],inactive
same,outcome,[3],inactive
same,outcome,[4],inactive
CC/C=C\CCOC(=O)c1ccccc1,outcome,[1],inactive
same,outcome,[5],inactive
same,outcome,[3],inactive
same,outcome,[4],inactive
CC(=O)Nc1ccc(N=Nc2cc(C)ccc2O)cc1,outcome,[8],inactive
CC(C)OC(=O)c1ccccc1C(=O)OC(C)C,outcome,[8],inactive
COC(=O)C1CCC(C(=O)OC)CC1 (stereo unspecified),outcome,[1],inactive
same,outcome,[2],inactive
same,outcome,[5],inactive
same,outcome,[3],inactive
same,outcome,[4],inactive
same,outcome,[8],inactive
CC(CCl)OP(=O)(OC(C)CCl)OC(C)CCl (stereo unspecified),outcome,[2],inactive
same,outcome,[5],inactive
same,outcome,[3],inactive
